From PubChem
Shown is part of a subset that was picked to be rich in hits.
nsP2pro inh: Primary qHTS for inhibitors of NSP2Pro chikungunya virus (CHIKV) | Polyprotein P1234 (Chikungunya virus (strain S27-African prototype)), Q8JUX6 | FRET peptide cleavage, nsP2pro, fluorescence 1 h | Potency, µM (titrated, usually from 24.9 µM), without a hit: top-dose activity change, negative = inhibition, usual class: inhibitors | 31,000 tested, 1.1% active | AID 1964107, 2024; note: nearly all actives have a fitted effect of over 60% in size
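FRET cleavage of 2.5 uM peptide 2 by 150 nM CHIKV protease domain at pH 8.0 (Tris, Tween 20). Compounds at 7 concentrations (up to 25 uM) preincubated 15 min. Fluorescence read after 1 h at room temperature.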
nsP2 cell sec: Secondary cell base assay for inhibitors of NSP2Pro Chikungunya virus (CHIKV); shares compounds with nsP2pro inh; cell-based CHIKV nsP2 protease reporter assay; Potency, µM (titrated, usually from 51.1 µM), inactives show top-dose activity change, negative = inhibition, most hits filed as inhibitors; 450 tested, 10% active; AID 1964100, 2024; note: nearly all actives have a fitted effect of over 70% in size
CHIKV NSP2 FL: Selectivity profile for inhibitors of NSP2Pro chikungunya virus (CHIKV): Full length NSP2 enzyme counterscreen (CHIKV-NSP2); 410 tested, 39% active; Potency, µM (doses to about 50.7 µM), for the others: at the top dose activity change, negative = inhibition, usual class: inhibitors; Full-length CHIKV NSP2 protease enzymatic counterscreen; shares compounds with nsP2pro inh; note: nearly all actives have a fitted effect of over 65% in size
Furin counter: Selectivity profile for inhibitors of NSP2Pro chikungunya virus (CHIKV): Human furin counterscreen; shares compounds with nsP2pro inh; Recombinant human furin enzymatic counterscreen, fluorogenic substrate; Potency, µM (titrated, usually from 50.6 µM), without a hit: top-dose activity change, negative = inhibition, most hits filed as inhibitors; 410 tested, 6% active
NS23 peptide cs: Selectivity profile for inhibitors of NSP2Pro chikungunya virus (CHIKV): Endogenous NS2/3 peptide Counterscreen; shares compounds with nsP2pro inh; Purified CHIKV nsP2 protease, endogenous NS2/3 peptide cleavage; Potency, µM (doses to about 51 µM), inactives show at the highest dose activity change, negative = inhibition, actives largely listed as inhibitors; 410 tested, 34% active; note: nearly all actives have a fitted effect of over 55% in size
Papain counter: Selectivity profile for inhibitors of NSP2Pro chikungunya virus (CHIKV): Papain Counterscreen; purified papain protease activity, enzymatic inhibition; 410 tested, 5% active; Potency, µM (doses to about 51 µM), without a hit: top-dose activity change, negative = inhibition, hits mostly inhibitors; shares compounds with nsP2pro inh
nsP2pro conf qHTS: Confirmatory qHTS for inhibitors of NSP2Pro chikungunya virus (CHIKV). shares compounds with nsP2pro inh. CHIKV nsP2 protease enzymatic activity, qHTS. Potency, µM (titrated, usually from 25.5 µM), without a hit: top-dose activity change, negative = inhibition, usual class: inhibitors. 410 tested, 43% active. AID 1964105, 2024; note: nearly all actives have a fitted effect of over 75% in size
HCV NS3 counter: Selectivity profile for inhibitors of NSP2Pro chikungunya virus (CHIKV): NS34A-HCV Counterscreen. shares compounds with nsP2pro inh. Potency, µM (doses to about 50.9 µM), actives largely listed as inhibitors. 410 tested, 20% active. HCV NS3/4A protease biochemical counterscreen. AID 1964106, 2024; note: nearly all actives have a fitted effect of over 55% in size
Numbers without * were called inactive; i = inactive; ? = inconclusive; [ ] = another dose, or the depositor's remark. Calls come from the whole dose curve. % is set by controls: 0 for no effect and ±100 for the full control effect; potency is the fitted concentration of half-maximal effect.

SMILES	nsP2pro inh	others
CC(C)COC(=O)c1ccc(N)cc1	-2%
COc1cc(Nc2nc(-c3ccncc3)nc3ccccc23)ccc1F	4%
CCN(CC)C(=O)[C@@H]1CCC[C@@H](NC(=O)c2ccc(OC)cc2)CN(C)C(=O)C1	i
Cc1cc(-c2nc(Nc3ccc(F)c(F)c3)c3ccccc3n2)cc(C)n1	i
C=C1C(=O)OC2C1C(O)CC1(C)C(O)CCC(C=O)C21 (stereo not given)	?	nsP2 cell sec=-6%;CHIKV NSP2 FL=-11%;Furin counter=-2%;NS23 peptide cs=-18%;Papain counter=-11%;nsP2pro conf qHTS=-24%;HCV NS3 counter=i
CC1=CC(O)CC(C)(C)C1/C=C/C(C)=C/C=C/C(C)=C/C=C/C=C(C)/C=C/C=C(C)/C=C/C1=C(C)CC(O)CC1(C)C (stereo not given)	-26%
COc1ccc(C(=O)NC2CCN(c3ccnc4ccnn34)C2)cc1 (stereo not given)	-4%[39.2 µM]
O=C(O)C(S)C(S)C(=O)O (stereo not given)	8.8µM*	nsP2 cell sec=3%;CHIKV NSP2 FL=?;Furin counter=-9%;NS23 peptide cs=?;Papain counter=?;nsP2pro conf qHTS=?;HCV NS3 counter=i
CCN1CCN(c2ncc3c(n2)CCN(Cc2cc(F)cc(F)c2)C3)CC1	-7%
Cc1ccc(NC(=O)Nc2cc(C(F)(F)F)ccc2F)cc1Nc1ccc2c(c1)NC(=O)/C2=C\c1ccc[nH]1	10%
Oc1ccc(C(O)CNCCCCCCNCC(O)c2ccc(O)c(O)c2)cc1O (stereo not given)	?	nsP2 cell sec=91%;CHIKV NSP2 FL=?;Furin counter=26µM*;NS23 peptide cs=-10%;Papain counter=-4%;nsP2pro conf qHTS=26%;HCV NS3 counter=i
Cc1cccc(S(=O)(=O)Nc2cccn3nc(C4CCC4)nc23)c1	17%
NC(=O)c1ccc[n+](C2OC(COP(=O)([O-])OP(=O)(O)OCC3OC(n4cnc5c(N)ncnc54)C(O)C3O)C(O)C2O)c1 (stereo not given)	-13%
CC(C)CN1CCN(C(=O)CC2CCN(S(C)(=O)=O)C2)CC1 (stereo not given)	0%
Cc1c(C(=O)OCC2CCCC2)[nH]c2c1C(=O)CC(c1ccco1)C2 (stereo not given)	4µM*	nsP2 cell sec=?;CHIKV NSP2 FL=-15%;Furin counter=-4%;NS23 peptide cs=-5%;Papain counter=-4%;nsP2pro conf qHTS=8%;HCV NS3 counter=i
Cc1cc(C2=NOC(c3cc(Cl)cc(Cl)c3)(C(F)(F)F)C2)ccc1C(=O)NCC(=O)NCC(F)(F)F (stereo not given)	6%
CCC(=O)Oc1ccc2c(c1)CC[C@@H]1[C@H]2CC[C@]2(C)[C@@H](OC(=O)CC)CC[C@@H]12	-3%
CCOc1ccc(NC(=O)Cn2cc(C(=O)c3ccc(CC)cc3)c(=O)c3cc4c(cc32)OCO4)cc1	-16%
OB1OCc2cc(F)ccc21	-1%
OCc1ccc(-c2ccc(-c3ccc(CO)s3)o2)s1	2.2µM*	nsP2 cell sec=-4%[17.6 µM];CHIKV NSP2 FL=4µM*;Furin counter=?;NS23 peptide cs=?;Papain counter=i;nsP2pro conf qHTS=3.1µM*;HCV NS3 counter=i
C=CC1(C)C=C2C(=O)OC(=O)C3=C(CCCC3(C)C)C2(O)CC1 (stereo not given)	7%
COc1ccc2ccccc2c1CN(C)CC(=O)Nc1ccc(N2CCOCC2)cc1	-8%
CC(=O)O[C@@H]1[C@H](O[C@@H]2O[C@H](CO)[C@@H](O)[C@H](O)[C@H]2O)[C@@H](O[C@@H]2O[C@@H](C)[C@H](O)[C@@H](O[C@@H]3O[C@H](CO)[C@@H](O)[C@H](O)[C@H]3O)[C@H]2O)[C@H](OC(=O)C23CCC4(C)C(=CCC5C6(C)CC(O)C(O[C@@H]7O[C@H](C(=O)O)[C@@H](O)[C@H](O)[C@H]7O)C(C)(C(=O)O)C6CCC54C)C2CC(C)(C)CC3O)O[C@@H]1C (stereo not given in full)	-10%[5.1 µM]
OCc1ccnc(NC(=S)N2CCN(c3cccc(C(F)(F)F)c3)CC2)c1	i
O=C(c1ccc[nH]1)c1cc(Cl)ccc1NC(=O)[C@@H]1CCCN1	-3%
SMILES	nsP2pro inh	others
Cc1cc(C)nc(NC(=S)N2CCN(c3ccc4cnccc4c3)CC2)c1	-2%
CSc1nc(=O)c2c(n1C)NC(=O)CC2c1cc(F)cc(F)c1 (stereo not given)	0%
COc1ccc(CCNC(=O)c2cc3sccc3n2Cc2ccc(F)cc2)cc1OC	-7%
COc1cccc(-n2nc(C(=O)O)cc2-c2ccc(C3CCCCC3)c(Cl)c2)c1	206%
COc1cccc(CNc2ccc(S(=O)(=O)Nc3cnc4ccccc4c3)cc2)c1O	i
COc1ccc(NC(=O)N[C@H]2CO[C@H]3[C@@H]2OC[C@@H]3n2nnnc2-c2ccccc2)cc1	-4%[39.2 µM]
CCOc1ccc(Cc2cc([C@@]34OC[C@@](CO)(O3)[C@@H](O)[C@H](O)[C@H]4O)ccc2Cl)cc1	-3%
CCOC(=O)NNc1nncc2ccccc12	7%
